Bioassay records (PubChem)
POLH inh = qHTS for Inhibitors of Polymerase Eta; 390,000 tested, 1.2% active; recombinant Pol eta, fluorescent DNA replication assay; Potency, µM (highest dose often 114 µM), for inactives: at the top dose activity change, negative = inhibition, most hits filed as inhibitors; AID 588591, 2011; note: % is set by controls: 0 for no effect and ±100 for the full control effect
Target sequence (Q9Y253 whole entry, looked up): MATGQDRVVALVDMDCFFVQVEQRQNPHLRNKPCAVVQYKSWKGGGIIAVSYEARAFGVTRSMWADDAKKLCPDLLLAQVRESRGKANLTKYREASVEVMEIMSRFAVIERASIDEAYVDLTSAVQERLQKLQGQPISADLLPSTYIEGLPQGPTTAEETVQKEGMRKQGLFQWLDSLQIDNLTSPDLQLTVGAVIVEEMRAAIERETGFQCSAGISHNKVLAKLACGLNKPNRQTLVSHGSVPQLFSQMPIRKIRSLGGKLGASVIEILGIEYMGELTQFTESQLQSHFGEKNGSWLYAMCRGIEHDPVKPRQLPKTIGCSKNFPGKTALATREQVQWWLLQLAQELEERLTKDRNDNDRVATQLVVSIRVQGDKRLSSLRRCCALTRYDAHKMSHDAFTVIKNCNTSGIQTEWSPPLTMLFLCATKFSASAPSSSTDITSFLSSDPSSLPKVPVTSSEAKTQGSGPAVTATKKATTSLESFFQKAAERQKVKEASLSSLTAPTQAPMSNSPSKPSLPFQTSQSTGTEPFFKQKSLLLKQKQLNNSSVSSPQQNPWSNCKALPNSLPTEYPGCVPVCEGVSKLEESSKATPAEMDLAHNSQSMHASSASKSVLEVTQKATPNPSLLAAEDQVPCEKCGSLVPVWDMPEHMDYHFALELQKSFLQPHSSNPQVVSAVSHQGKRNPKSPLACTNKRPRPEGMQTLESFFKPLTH
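Pol eta at 10 nM preincubated with compounds 15 min at room temperature; reaction started with fluorescent substrate (50 nM final) and read kinetically at 0 and 10 min.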
FEN1 inh = qHTS Assay for the Inhibitors of Human Flap endonuclease 1 (FEN1). 390,000 tested, 0.35% active. AID 588795, 2011. Potency, µM (doses to about 114 µM), for the others: at the highest dose activity change, negative = inhibition, usual class: inhibitors. Recombinant FEN1 flap cleavage, fluorescence, 15 min. P39748; note: % is set by controls: 0 for no effect and ±100 for the full control effect; nearly all actives have a fitted effect of over 65% in size
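Compounds are tested as a concentration series against 10 nM FEN1; after a 15 min room-temperature preincubation, 50 nM substrate starts cleavage, with plate reads at 0 and 15 min. Normalized responses are fitted by a Hill equation.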
POLK inh = qHTS for Inhibitors of Polymerase Kappa | Potency, µM (series often up to 107 µM), for inactives: at the top dose activity, negative = inhibition, most hits filed as inhibitors | purified Pol kappa, fluorescent DNA synthesis assay, 10 min | 400,000 tested, 0.53% active | DNA polymerase kappa (Homo sapiens), Q9UBT6; note: % is set by controls: 0 for no effect and ±100 for the full control effect
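Kinetic fluorescence screen: compound preincubated 15 min RT with 10 nM enzyme; 50 nM substrate (final) initiates; reads at 0/10 min.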
POLB inh = qHTS Assay for Inhibitors of DNA Polymerase Beta; Pol beta primer extension/strand displacement, fluorescence kinetic; Potency, µM (top dose mostly 114 µM), inactives show at the highest dose activity change, negative = inhibition, hits mostly inhibitors; 340,000 tested, 1.3% active; AID 485314, 2010; note: % is set by controls: 0 for no effect and ±100 for the full control effect
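Pol beta (10 nM) was preincubated with compound for 15 min at room temperature. The reaction was then started with 50 nM substrate and read immediately and after a further 10 min at room temperature.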
POLI inh = qHTS for Inhibitors of Polymerase Iota; DNA polymerase iota (Homo sapiens), Q9UNA4; Pol iota fluorescent replication assay, 10 min; Potency, µM (doses to about 115 µM), without a hit: at the top dose activity, negative = inhibition, hits mostly inhibitors; 390,000 tested, 1% active
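Pol iota at 10 nM preincubated 15 min with compounds at room temperature; reaction started with fluorescent substrate, 50 nM final. Fluorescence read kinetically at 0 and 10 min; buffer-only wells as negative control.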
WRN helicase inh = qHTS for Inhibitors of WRN Helicase; 360,000 tested, 0.46% active; Potency, µM (highest dose often 114 µM), for inactives: top-dose activity change, negative = inhibition, usual class: inhibitors; AID 651768, 2012; WRN helicase unwinding, fluorescent forked duplex, kinetic; note: % is set by controls: 0 for no effect and ±100 for the full control effect; nearly all actives have a fitted effect of over 55% in size
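Kinetic fluorescence helicase assay: unwinding of a quenched forked DNA duplex (100 nM final) with 2 mM ATP final raises red fluorescence (525/598 nm). Compounds sat 15 min at room temperature with 20 nM WRN beforehand.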
Numbers without * were called inactive; i = inactive; ? = inconclusive; . = no result shown; ! = repeats disagree; [ ] = remark or other dose. A selection: hits, their analogues and other compounds. The true share with any hit is near 2.4%. Calls come from the whole dose curve; as a rule, active = well fitted curve in the direction sought with a large enough effect; inconclusive = small, poorly fitted or top-dose-only effect, or another doubt; inactive = no such curve, though single readings can be large; an effect the other way counts as inactive or inconclusive. Potency is the fitted concentration of half-maximal effect.

SMILES | POLH inh | FEN1 inh | POLK inh | POLB inh | POLI inh | WRN helicase inh
O=C(NCCSCc1ccco1)c1ccc(=O)[nH]c1 | -19.9% | 0.0% | -38.5% | -7.0% | 50.1µM* | -6.0%[11.6 µM]
CCCNC(=O)c1nnsc1S(=O)c1ccc(Cl)cc1 (centres undefined) | 2.4% | ? | -10.8% | -2.9% | 48.7% | 20µM*
C=CCC(NC(C)c1ccccc1)c1ccco1 (centres undefined) | -3.3% | 0.0% | -15.2% | 10.9% | 4.5% | -5.7%
CC(C)CCNC(=O)c1ccc2c(c1)NC(=O)C(CS(=O)(=O)Cc1cccc(Br)c1)N2 (centres undefined) | -19.1% | 3.7% | -11.1% | 10µM* | ? | .
CCN(CC)S(=O)(=O)c1cc(NC(=O)c2ccc(Br)s2)ccc1C | 0.3% | -20.4% | -6.9% | -2.4% | 6.5% | -8.7%
NS(=O)(=O)c1cc(C(=O)OCC(=O)N2CCOCC2)ccc1Cl | -18.9% | -2.5% | 1.6% | 40.3% | 32.5% | 0.1%
COc1ccc2nc(C)cc(Nc3ccc(C)cc3)c2c1 | -10.5% | -4.4% | -8.7% | 1.2% | -11.1% | -7.9%
COC(=O)[C@@H](Cc1ccccc1)NC(=O)NCCc1c[nH]c2ccccc12 | -4.8% | 2.5% | -21.7% | 6.8% | 30.6% | -0.8%
CCN(C[C@H]1N[C@@](C)(C(=O)OC)[C@H]2C(=O)N(C)C(=O)[C@@H]12)C(=O)COC | -6.2% | -3.9% | -13.2% | . | -8.6% | -6.7%
O=S(=O)(Nc1c(Br)cc(Br)c2cccnc12)C1CC1 | . | ? | 11.5% | . | 12.6µM* | .
CCOc1cc(/C=N/N=C2/NC(=O)C(CC(=O)O)S2)ccc1OCc1ccccc1Cl (centres undefined) | ? | -8.7% | -7.0% | 28.2µM* | -17.4% | -14.4%
O=C(Cn1ncc2c3ccccc3n(Cc3cccc(Cl)c3)c2c1=O)NCCCc1ccccc1 | -23.6% | -7.2% | ? | 28.2µM* | ? | .
COc1ccccc1-c1cc2nc(C)cc(C)n2n1 | -19.9% | 3.3% | 0.1% | 89.1µM* | 41.5% | -5.2%
C=CCOc1ccc(/C=C2\SC(=S)N(NS(=O)(=O)c3ccc(C)cc3)C2=O)cc1 | 50.1µM* | -20.0% | -10.6% | ? | ? | ?
Cc1ccc(S(=O)(=O)NC(N)=NCCc2ccccc2)cc1C | -8.7% | -1.4% | -19.0% | 22.4% | 11.0% | -31.1%[57.1 µM]
O=C(c1ccco1)N1CCN(C(=O)c2ccc(COc3ccc4c(c3)CCC4)o2)CC1 | ? | 1.1% | -4.9% | 89.1µM* | ? | -5.0%[57.1 µM]
COc1ccc2c(c1)c(CC(=O)NCc1cc([N+](=O)[O-])ccc1O)c(C)n2C(=O)c1ccc(Cl)cc1 | 44.7µM* | 0.2% | -34.9% | 39.8µM* | ? | ?
Cc1ccc(NC(=O)c2cc(N3C(=O)C=CC3=O)ccc2N2CCOCC2)cc1 | -5.7% | -0.7% | -9.3% | ? | 93.2% | 35.5µM*
COc1ccc(Nc2nn3c(=O)c4cc5c(cc4nc3s2)OCO5)c(OC)c1 | ? | 8.5% | -4.9% | 3.55µM* | 34.3% | .
Cc1ccc2c(CC(=O)OCc3cc(=O)n4c(n3)sc3ccccc34)coc2c1 | 10µM* | -3.5% | ? | 10µM* | ? | ?
O=C(N/N=C/c1ccco1)c1ccccc1OCc1ccccc1Cl | 5.2% | 4.9% | 14.3% | 16.8% | 16.9% | -10.1%
O=C(COC(=O)c1ccc(Br)o1)Nc1nc2c(F)c(F)c(F)cc2s1 | 56.2µM* | -0.5% | ? | 11.2µM* | -28.8% | -15.3%
O=C(CSc1nc2nc(-c3cccs3)cc(C(F)(F)F)c2c(=O)[nH]1)Nc1ccc(F)c(F)c1 | 31.6µM* | ? | ? | 28.2µM* | ? | ?
N#C/C(=N/Nc1ccc(OC(F)(F)F)cc1)C(N)=S | -22.2% | 17.3% | -16.9% | 37.9% | 15.2% | -7.0%
C=CCn1c(C)nnc1SCC(=O)N1c2ccccc2NC(=O)C1(C)C | -5.7% | . | . | . | . | 0.5%
SMILES | POLH inh | FEN1 inh | POLK inh | POLB inh | POLI inh | WRN helicase inh
COc1ccccc1/C=N/Nc1cc(C)nc2ccc(C)cc12 | -21.0% | 4.6% | -7.4% | 0.7% | 17.3% | -7.6%
CCOC(=O)CN1C(=N)N(c2nc(NC(C)C)nc(OC)n2)CC1=O | -0.4% | 13.1% | -0.8% | 22.0% | 79.4µM* | 8.3%[11.6 µM]
CCc1ccc2c(CN3CCN(S(=O)(=O)c4ccc5c(c4)OCCO5)CC3)cc(=O)oc2c1 | -15.9% | 6.4% | -5.0% | 0.1% | 0.7% | 5.4%
CCCc1cc(=O)[nH]c(-n2[nH]c3c(c2=O)CCCC3)n1 | -13.9% | 3.5% | -16.8% | 11.8% | 15.8µM* | ?
Cc1cc(C(=O)O)ccc1-n1c(C)cc(/C=C2\SC(=O)NC2=O)c1C | 50.1µM* | 11.7% | -27.0% | ? | ? | -6.1%[11.6 µM]
O=C(O)C1(C(=O)O)CCC1 | -1.6% | -5.2% | -18.0% | . | -3.2% | -0.4%
CCOc1ccc(S(=O)(=O)N(CC(=O)N/N=C/c2ccc(-c3ccc([N+](=O)[O-])cc3)o2)c2ccccc2)cc1 | 3.16µM* | -18.9% | ? | 7.08µM* | ? | -29.5%
CN(C)C1C(=O)C(C(N)=O)=C(O)[C@@]2(O)C(=O)C3=C(O)c4c(O)ccc(Cl)c4C(O)[C@H]3C[C@@H]12 (some centres undefined) | . | . | -13.9%[60.1 µM] | . | . | .
CCN(CC(=O)NCc1ccc(F)cc1)C(=O)COc1ccc2ccccc2c1 | -7.8% | 0.9% | -4.8% | 0.3% | 35.2% | 2.1%
CC(=O)N(C(C)=O)N1C(=O)/C(=C/c2ccc(Cl)cc2)SC1=S | 28.2µM* | ? | -33.9% | ? | 25.1µM* | ?
CCOc1ccc(N=Nc2c(=O)[nH]n3c(=O)cc(C)[nH]c23)cc1 | -7.9% | -5.2% | -13.9% | -3.1% | -12.3% | -32.2%
C/C=C\C=C\C(=O)N1CC2(CC(c3cccc(NC(=O)COc4ccc(Cl)cc4)c3)=NO2)C[C@H]1C(N)=O (some centres undefined) | -20.7% | -22.8% | -18.8% | 8.4% | ? | -11.3%
COc1ccc(S(=O)(=O)Nc2ccc(F)cc2)cc1N(C)S(=O)(=O)c1ccc(Cl)cc1 | -14.4% | -4.5% | -15.5% | -0.6% | 89.1µM* | -26.6%
CCOC(=O)c1sc2nc3c(SCC(=O)O)cc(C(=O)c4ccccc4O)cn3c(=O)c2c1C | ? | ? | -24.1% | 3.16µM* | ? | 2.3%[57.1 µM]
CN1C(=O)c2ccccc2N(C)C1c1ccc2c(c1)OCO2 (centres undefined) | -5.7% | 6.5% | -18.8% | -14.3% | 2.0% | -6.0%
